Calls of active or inactive are those of the source. The rule behind the calls is not given here.

In general, inhibition refers to how much of the control response was suppressed.

Sequence of Pantothenate synthetase (Mycobacterium tuberculosis (strain ATCC 25618 / H37Rv)) (P9WIL5 whole entry, looked up): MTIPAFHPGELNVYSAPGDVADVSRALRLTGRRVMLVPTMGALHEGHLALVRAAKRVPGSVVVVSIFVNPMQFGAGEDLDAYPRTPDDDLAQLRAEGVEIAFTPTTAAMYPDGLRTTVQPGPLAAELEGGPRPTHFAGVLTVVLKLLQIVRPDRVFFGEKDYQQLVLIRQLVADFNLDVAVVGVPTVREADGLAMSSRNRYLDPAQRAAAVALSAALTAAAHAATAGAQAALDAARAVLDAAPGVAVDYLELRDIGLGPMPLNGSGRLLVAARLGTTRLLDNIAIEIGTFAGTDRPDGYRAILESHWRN

The experiment has as its target Pantothenate synthetase (Mycobacterium tuberculosis (strain ATCC 25618 / H37Rv)) (UniProt P9WIL5). Kind of experiment: Recombinant Mtb pantothenate synthetase (PanC) inhibitors, coupled enzyme, confirmatory (AID 375).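 Note: 0% = full reaction with vehicle and 100% = no enzyme background.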 The following applies: coupled enzyme assay; at 10 µM, hits give high values.
For the molecule `O=C(CSc1nc2c(sc3ccccc32)c(=O)n1Cc1ccco1)NCC1CCCO1` (configuration not stated), the inhibition is 2% (inactive).

As for `Cc1ccc(S(=O)(=O)NC(=O)NN2CCCCCC2)cc1`, the inhibition was 4% (inactive). As for `CCc1nc2scc(-c3ccccc3)c2c(=O)n1N`, the inhibition is 5% (inactive).

Consider `COc1ccc(NC(=O)c2cc(C3CC3)on2)c(OC)c1`, for which the inhibition is 0% (inactive). For `O=C(Nc1nc2ccc(S(=O)(=O)N3CCCC3)cc2s1)C1CCCO1` (configuration not stated) the value was 0% (inactive); for `Cc1ccc2nc(-c3ccc(S(=O)(=O)N4CCOCC4)cc3)cn2c1`, 0% (inactive). In the case of `COc1ccc(S(=O)(=O)N(C)C2CCN(C)CC2)cc1`, the inhibition is 0% (inactive).

Regarding `CCCC1c2ccc(C)n2CCN1C(=O)Nc1ccccc1Cl` (configuration not stated), the inhibition is 1% (inactive). For `COc1ccc(-c2noc(CN3C(=O)c4ccccc4C3=O)n2)cc1` the value was 0% (inactive); for `O=C(Cn1ncc2c(=O)oc3ccccc3c21)NCC1CCCO1` (configuration not stated), 4% (inactive); for `CC1NC2(C(=O)N(Cc3ccccc3)c3ccccc32)C2C(=O)N(c3ccccc3)C(=O)C12` (configuration not stated), 0% (inactive). For the molecule `COCCN(CCOC)c1ncnc2c1cnn2-c1ccccc1`, the inhibition was 0% (inactive). The result for `CCOC(=O)CNC(=O)CSc1ncnc2c1cnn2Cc1ccccc1` reads 0% (inactive); that for `N#C/C(C(=O)N1CCOCC1)=C1/SC(Cc2ccccc2)C(=O)N1c1ccccc1` (configuration not stated), 0% (inactive). `CC(Oc1ccc2oc(-c3ccccc3)c(C(=O)O)c2c1)C(=O)O` (configuration not stated): the inhibition was 0% (inactive).

For `Cc1ccc(-n2ncc3c(=O)n(CC(=O)N4CCCc5ccccc54)cnc32)cc1C`, the inhibition was 4% (inactive). On to `CCOC(=O)c1sc2nc(SCC(=O)NCc3ccco3)n(Cc3ccccc3)c(=O)c2c1C`, for which the inhibition is 0% (inactive).

Source of the values: PubChem BioAssay.
